Our source for the composite z-score and z-score values is PubChem BioAssay.

Active and inactive are the calls of the source.

Assay [1] in a line: small molecules captured by biotinylated probe aFSTL3 – biochemical, small-molecule microarray, fluorescence 635/667, stem cell growth factor project, primary screen (AID 1064).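 Also: measures binding of the biotinylated anti-FSTL3 antibody to printed compounds.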 The settings on record: higher = more signal.
Assay [2] can be described thus: binders from COS7 lysate, DM2A8 probe, primary screen, torsin A project, cell lysate, small-molecule microarray, fluorescence 635/667 (AID 1065). The settings on record: higher = more signal, COS7 lysate expressing mutant human TOR1A.
Assay [3] in a line: small molecules captured by biotinylated probe aFGF2 – biochemical, small-molecule microarray, fluorescence 635/667, stem cell growth factor project, primary screen (AID 1067).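 Also: measures binding of biotinylated aFGF2 protein to printed compounds on slides; z-score merges feature fluorescence and signal-to-noise across triplicate slides.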 The settings on record: higher = more signal.
A short description of assay [4]: small molecules captured by biotinylated probe aFGF10 – biochemical, small-molecule microarray, fluorescence 635/667, stem cell growth factor project, primary screen (AID 1071).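 Also: score merges 667 nm spot intensity and signal to noise from triplicate slides.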 The settings on record: higher = more signal.
Assay [5] deals with Neurogenic locus notch homolog protein 2 (Homo sapiens) (UniProt Q04721). As to the kind of experiment: small molecules binding Notch2 protein – biochemical, small-molecule microarray, 635 nm fluorescence, stem cell growth factors, primary screen (AID 1073). The settings on record: higher = more signal.
Assay [6] concerns the target Pro-neuregulin-1, membrane-bound isoform (Homo sapiens) (UniProt Q02297). Kind of assay: small molecules binding neuregulin-1 protein – biochemical, small-molecule microarray, fluorescence 635/667, psychiatric disease protein project, primary screen (AID 1075).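 Also: score combines 667 nm spot fluorescence with signal to noise.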 The settings on record: NRG1 binding, 635 nm fluorescence, higher = more signal.
Assay [7] has as its system Neuregulin-1 EGF-like domain. Kind of assay: small molecules binding NRG1 EGF domain – biochemical, small-molecule microarray, 635 nm fluorescence, primary screen (AID 1081).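 Also: binding of the protein to compounds printed on small-molecule microarray slides.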 The settings on record: higher = more signal.
A short description of assay [8]: FRG1 expression reporter modulators in myotubes – cell-based, C2C12 myotubes, firefly/Renilla luciferase, luminescence, FRG1 inhibition for FSHD, primary screen (AID 1084). The settings on record: FRG1 promoter luciferase, higher = more signal, called active from +8 up or from −8 down.
Assay [9] in a line: small molecules captured by biotinylated probe aFST – biochemical, small-molecule microarray, fluorescence 635/667, stem cell growth factor project, primary screen (AID 1086).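 Also: score merges 667 nm fluorescence with signal-to-noise of each printed compound spot.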 The settings on record: higher = more signal.
The nature of assay [10]: binders of probe aHhip on microarray, primary screen, stem cell growth factor project, biochemical, small-molecule microarray, fluorescence 635/667 (AID 1087).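 Also: score merges spot fluorescence at 667nm with spot signal to noise ratio.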 The settings on record: higher = more signal.
Assay [11] relates to PRMT1 (protein arginine N-methyltransferase 1). Kind of assay: small molecules binding arginine methyltransferase PRMT1 – biochemical, small-molecule microarray, 635 nm fluorescence, primary screen (AID 1088).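 Also: binding of Prmt1 protein to compounds spotted on small-molecule microarray slides.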 The settings on record: higher = more signal.
A short description of assay [12]: growth effects on S. cerevisiae YJM789 – YJM789 clinical isolate, OD600, 24 h, basal, primary screen (AID 1089).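 Also: growth of clinical yeast isolate S. cerevisiae YJM 789 seeded 1000 cells per well; test concentration not given here.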 The settings on record: higher = more signal, called active from +8 up or from −8 down.
Assay [13] in a line: S. pombe growth modifiers, basal conditions – strain 972, OD600, 24 h, no modulator, primary screen (AID 1090).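 Also: basal condition with compound alone and no growth modifier present; test concentration not given here.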 The settings on record: S. pombe 972 growth, higher = more signal, called active from +8 up or from −8 down.
A short description of assay [14]: budding yeast growth modifiers under rapamycin – strain BY4716, OD600, 96 h, primary screen (AID 1091). Also: test concentration not given here. The settings on record: S. cerevisiae BY4716 + rapamycin, higher = more signal, called active from +8 up or from −8 down.
For assay [15], the target named is Torsin-1A-interacting protein 2 (Homo sapiens) (UniProt Q8NFQ8). Kind of assay: small molecules binding lysate-expressed LULL1 – cell lysate, human LULL1 lysate, 635/667 nm fluorescence, primary screen (AID 1092).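 Also: probe is lysate of COS7 cells overexpressing human LULL1; score merges per-feature 667 nm fluorescence with signal-to-noise.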 The settings on record: small-molecule microarray, hLULL1 lysate binding, 635 nm fluorescence; higher = more signal.
Assay [16] in a line: optical density change of DRC41 E. coli – strain DRC41, OD650, 24 h, E. coli filamentation project, primary screen (AID 1093).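 Also: MC1000 strain lacking acrAB efflux and sulA so SOS filamentation is blocked; test concentration not given here.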 The settings on record: E. coli DRC41 growth, higher = more signal, called active from +8 up or from −8 down.
The nature of assay [17]: probe aLefty2 binding to arrayed compounds – biochemical, biotinylated probe, 635/667 nm fluorescence, primary screen (AID 1094).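 Also: score merges spot fluorescence near 667 nm with spot signal-to-noise ratio.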 The settings on record: small-molecule microarray, higher = more signal.
The test system of assay [18] is Noggin (protein binding on small-molecule microarray). Kind of assay: small molecules binding Noggin protein – biochemical, 635/667 nm fluorescence, primary screen (AID 1095).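 Also: score merges 667 nm feature fluorescence with signal to noise over triplicate slides.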 The settings on record: 635 nm fluorescence, higher = more signal.
In assay [19] the target is Neurogenic locus notch homolog protein 3 (Homo sapiens) (UniProt Q9UM47). Kind of assay: small molecules binding NOTCH3 protein – biochemical, 635/667 nm fluorescence, primary screen (AID 1096). The settings on record: small-molecule microarray, 635 nm fluorescence, higher = more signal.
A short description of assay [20]: probe aEGFR binding to arrayed compounds – biochemical, biotinylated probe, 635/667 nm fluorescence, primary screen (AID 1097).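 Also: probe is a biotinylated anti-EGFR antibody binding compounds printed on slides; score combines fluorescence near 667 nm and signal to noise of each spot.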 The settings on record: small-molecule microarray, higher = more signal.

Pro-neuregulin-1, membrane-bound isoform (Homo sapiens), sequence (Q02297 whole entry, looked up, the tested form may be a part, canonical isoform): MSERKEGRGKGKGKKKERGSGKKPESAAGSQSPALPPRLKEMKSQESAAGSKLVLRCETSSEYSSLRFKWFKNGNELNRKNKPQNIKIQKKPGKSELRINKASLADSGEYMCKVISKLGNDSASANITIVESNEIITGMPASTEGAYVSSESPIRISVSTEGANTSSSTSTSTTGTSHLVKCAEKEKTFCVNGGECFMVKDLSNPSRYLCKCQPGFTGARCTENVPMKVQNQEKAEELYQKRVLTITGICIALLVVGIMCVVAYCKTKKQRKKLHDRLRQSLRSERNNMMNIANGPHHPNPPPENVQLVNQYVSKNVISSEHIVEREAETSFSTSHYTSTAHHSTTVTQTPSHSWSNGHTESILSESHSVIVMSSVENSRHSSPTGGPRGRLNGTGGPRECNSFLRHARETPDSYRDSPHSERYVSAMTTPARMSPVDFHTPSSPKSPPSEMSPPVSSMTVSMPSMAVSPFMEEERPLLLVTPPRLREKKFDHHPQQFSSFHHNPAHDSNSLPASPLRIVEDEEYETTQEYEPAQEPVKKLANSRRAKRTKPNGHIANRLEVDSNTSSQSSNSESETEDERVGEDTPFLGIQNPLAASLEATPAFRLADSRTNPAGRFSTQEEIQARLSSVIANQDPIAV
Torsin-1A-interacting protein 2 (Homo sapiens), sequence (Q8NFQ8 whole entry, looked up): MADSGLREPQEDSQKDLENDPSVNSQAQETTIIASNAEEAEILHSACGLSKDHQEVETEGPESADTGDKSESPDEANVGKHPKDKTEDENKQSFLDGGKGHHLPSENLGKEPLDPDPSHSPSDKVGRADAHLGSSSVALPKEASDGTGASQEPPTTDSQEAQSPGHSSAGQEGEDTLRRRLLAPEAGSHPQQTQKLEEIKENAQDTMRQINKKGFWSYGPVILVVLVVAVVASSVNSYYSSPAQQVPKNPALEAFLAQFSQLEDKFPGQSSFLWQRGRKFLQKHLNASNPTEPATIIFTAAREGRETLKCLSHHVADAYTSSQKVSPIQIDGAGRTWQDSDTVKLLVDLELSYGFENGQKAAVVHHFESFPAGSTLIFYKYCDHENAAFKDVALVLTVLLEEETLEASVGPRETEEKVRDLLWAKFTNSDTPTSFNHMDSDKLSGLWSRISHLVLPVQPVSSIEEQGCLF
Neurogenic locus notch homolog protein 2 (Homo sapiens), sequence (Q04721 whole entry, looked up, canonical isoform): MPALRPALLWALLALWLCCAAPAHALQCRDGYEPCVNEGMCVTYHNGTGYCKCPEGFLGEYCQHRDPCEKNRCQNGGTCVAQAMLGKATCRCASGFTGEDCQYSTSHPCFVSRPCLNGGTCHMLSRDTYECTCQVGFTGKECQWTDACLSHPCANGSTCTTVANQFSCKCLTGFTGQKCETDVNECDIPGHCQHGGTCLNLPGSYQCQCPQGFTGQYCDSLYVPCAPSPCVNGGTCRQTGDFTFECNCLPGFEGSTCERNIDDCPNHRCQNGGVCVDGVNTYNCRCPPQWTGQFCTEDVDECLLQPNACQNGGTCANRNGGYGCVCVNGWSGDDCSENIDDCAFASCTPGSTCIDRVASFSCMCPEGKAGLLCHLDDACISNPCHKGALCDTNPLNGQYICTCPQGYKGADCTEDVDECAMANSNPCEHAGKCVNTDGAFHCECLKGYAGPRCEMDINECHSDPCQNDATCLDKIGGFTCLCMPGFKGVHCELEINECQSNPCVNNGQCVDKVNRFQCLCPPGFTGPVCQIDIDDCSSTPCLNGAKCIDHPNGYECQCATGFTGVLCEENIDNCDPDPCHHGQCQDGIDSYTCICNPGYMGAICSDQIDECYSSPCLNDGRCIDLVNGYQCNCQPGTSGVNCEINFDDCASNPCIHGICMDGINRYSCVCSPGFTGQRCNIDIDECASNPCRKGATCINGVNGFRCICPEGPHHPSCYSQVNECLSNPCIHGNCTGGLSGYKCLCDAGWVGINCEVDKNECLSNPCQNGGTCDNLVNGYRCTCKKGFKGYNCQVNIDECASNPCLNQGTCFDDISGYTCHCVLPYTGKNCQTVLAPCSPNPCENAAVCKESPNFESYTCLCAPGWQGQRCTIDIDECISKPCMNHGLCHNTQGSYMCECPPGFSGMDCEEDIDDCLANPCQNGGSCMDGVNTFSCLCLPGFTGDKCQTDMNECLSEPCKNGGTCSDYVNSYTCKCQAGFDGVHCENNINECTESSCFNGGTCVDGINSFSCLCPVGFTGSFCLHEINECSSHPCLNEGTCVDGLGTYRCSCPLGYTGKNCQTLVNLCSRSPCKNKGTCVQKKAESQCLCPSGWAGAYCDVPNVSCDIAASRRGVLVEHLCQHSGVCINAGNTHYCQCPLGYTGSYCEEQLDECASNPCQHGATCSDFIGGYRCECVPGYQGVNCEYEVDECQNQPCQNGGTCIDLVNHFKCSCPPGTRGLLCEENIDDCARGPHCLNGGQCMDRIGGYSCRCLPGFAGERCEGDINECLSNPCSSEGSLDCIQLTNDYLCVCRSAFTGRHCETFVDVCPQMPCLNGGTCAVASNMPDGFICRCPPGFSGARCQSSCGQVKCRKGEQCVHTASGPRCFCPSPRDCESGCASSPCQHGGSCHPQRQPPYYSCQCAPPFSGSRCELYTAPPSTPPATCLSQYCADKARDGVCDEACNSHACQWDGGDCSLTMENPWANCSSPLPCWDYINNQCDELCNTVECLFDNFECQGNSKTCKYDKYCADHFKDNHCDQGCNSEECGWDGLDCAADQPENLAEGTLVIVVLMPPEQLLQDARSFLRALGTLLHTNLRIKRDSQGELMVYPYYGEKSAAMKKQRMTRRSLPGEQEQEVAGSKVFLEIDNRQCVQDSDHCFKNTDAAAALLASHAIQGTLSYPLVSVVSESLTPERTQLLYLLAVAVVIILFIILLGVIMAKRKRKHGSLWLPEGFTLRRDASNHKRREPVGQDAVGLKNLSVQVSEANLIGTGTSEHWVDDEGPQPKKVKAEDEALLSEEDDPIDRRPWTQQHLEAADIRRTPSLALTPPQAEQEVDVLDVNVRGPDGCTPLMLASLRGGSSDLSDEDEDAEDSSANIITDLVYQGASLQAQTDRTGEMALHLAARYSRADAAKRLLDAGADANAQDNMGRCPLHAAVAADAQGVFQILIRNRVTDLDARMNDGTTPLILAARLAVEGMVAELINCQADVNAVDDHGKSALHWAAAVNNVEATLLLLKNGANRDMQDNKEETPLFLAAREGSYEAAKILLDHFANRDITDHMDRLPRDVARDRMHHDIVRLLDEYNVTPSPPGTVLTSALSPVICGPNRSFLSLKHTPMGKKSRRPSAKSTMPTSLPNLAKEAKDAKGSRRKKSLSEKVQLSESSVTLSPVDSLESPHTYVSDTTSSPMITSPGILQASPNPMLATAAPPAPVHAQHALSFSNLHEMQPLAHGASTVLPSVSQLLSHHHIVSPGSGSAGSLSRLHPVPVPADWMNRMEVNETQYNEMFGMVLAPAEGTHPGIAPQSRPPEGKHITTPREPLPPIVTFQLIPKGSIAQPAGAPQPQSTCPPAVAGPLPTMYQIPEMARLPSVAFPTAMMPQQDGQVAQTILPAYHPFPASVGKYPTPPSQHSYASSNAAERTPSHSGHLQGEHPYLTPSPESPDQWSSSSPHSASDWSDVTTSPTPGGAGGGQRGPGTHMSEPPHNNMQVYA

For the compound `COCCOC(=O)N1C(=O)[C@@]2(c3ccccc31)[C@H](c1ccccc1OCCO)N1[C@H](c3ccccc3)[C@H](c3ccccc3)OC(=O)[C@H]1[C@@H]2C(N)=O`, the composite z-score in [1] is -0.299; in assay [2], 0.692; in [3] it was -0.0015; in [4] it was 0.725; in [5] it was 1.23; in [6], 0.133. Also, the composite z-score in [7] was 1.3; in [9], 0.971; in [10], -0.0645; in assay [11], 1.56; in [15], 2.89; in assay [17] it was 0.198. The figures for the composite z-score in assay [18], in assay [19] and in assay [20] were 0.463, 1.08 and 0.0258, respectively. Besides, the z-score was -2.08 (inactive) in assay [8]; 1.83 (inactive) in assay [12]; 1.54 (inactive) in [13]; 3.59 (inactive) in assay [14]; 0.0834 (inactive) in [16].

In the case of `O=C1O[C@H](c2ccccc2)[C@H](c2ccccc2)N2[C@H]1[C@@H](C(=O)O)[C@]1(C(=O)Nc3ccc(C#CC4(O)CCCCCC4)cc31)[C@H]2c1ccc(O)cc1`, the composite z-score in assay [1] is -0.252; in assay [2], 0.128; in assay [3], -0.166; in assay [4], 0.439; in [5], -0.0475; in assay [6], 1.28. Further, the composite z-score in assay [7] was 0.866; in assay [9], -0.247; in assay [10], -0.134; in assay [11], 0.871; in assay [15] it was 3.14; in assay [17], -0.142. Besides, the figures for the composite z-score in [18], in assay [19] and in assay [20] were -0.292, 0.0139 and 0.192, respectively. Besides, the z-score in assay [8] was -0.278 (inactive); in assay [12], -0.386 (inactive); in assay [13], -1.22 (inactive); in assay [14] it was -1.76 (inactive); in [16], 2.04 (inactive).

`NC(=O)NCC#Cc1ccc2c(c1)[C@]1(C(=O)N2)[C@H](C(=O)N2CCN(c3ncccn3)CC2)[C@H]2C(=O)O[C@H](c3ccccc3)[C@H](c3ccccc3)N2[C@@H]1c1ccc(OCCO)cc1`: the composite z-score was 0.0085 in assay [1]; 0.0039 in [2]; -0.0222 in [3]; 0.375 in assay [4]; 0.884 in assay [5]; 0.133 in [6]. Also, the composite z-score in [7] was 0.148; in [9], 0.548; in assay [10], 0.0659; in assay [11], 1.18; in [15], 1.89; in [17], -0.0321. The composite z-score is 0.513 in [18], 1.13 in [19] and -0.0271 in [20]. Also, the z-score in [8] was 1.62 (inactive); in [12], 2.47 (inactive); in assay [13], 2.31 (inactive); in [14], 5.27 (inactive); in [16], 1.37 (inactive).

For the compound `CCOC(=O)C1=CC[C@@H](c2ccccc2)N(S(=O)(=O)c2ccc(C)cc2)[C@H]1C=Cc1ccccc1`, the composite z-score is 0.162 in assay [1]; -0.0855 in assay [2]; -0.04 in assay [3]; 0.694 in [4]; 0.471 in assay [5]; 0.941 in assay [6]. Also, the composite z-score was 0.918 in assay [7]; 0.47 in assay [9]; 0.0373 in assay [10]; 0.238 in assay [11]; 2.32 in assay [15]; -0.0146 in assay [17]. In addition, the figures for the composite z-score in [18], in [19] and in assay [20] were -0.452, 0.258 and -0.0828, respectively. In addition, the z-score in assay [8] is -3.49 (inactive); in assay [12], 0.403 (inactive); in assay [13] it was 2.4 (inactive); in assay [14] it was 1.46 (inactive); in assay [16] it was -0.812 (inactive).

In the case of `O=C1N(CCS(=O)(=O)c2ccccc2)Cc2ccccc2[C@@H]2OC(c3ccc(OCCCO)cc3)=N[C@]12CCS(=O)(=O)c1ccccc1`, the composite z-score in assay [1] is 0.215; in assay [2] it was 0.675; in assay [3], 0.115; in [4] it was 0.507; in assay [5], 1.66; in [6], 1.46. Further, the composite z-score was determined as 1.39 in [7]; 1.18 in assay [9]; 0.0053 in assay [10]; 1.53 in assay [11]; 3.23 in assay [15]; 0.338 in assay [17]. Further, the composite z-score is 1.06 in [18], 1.02 in assay [19] and 0.266 in assay [20]. Also, the z-score in [8] was -2.06 (inactive); in assay [12], 2.61 (inactive); in [13], 1.97 (inactive); in [14] it was 6.29 (inactive); in [16], 0.833 (inactive).
